Measurements published in PubChem BioAssay (NCI).
This is part of a sample that, as a whole, favours compounds with a hit. Of some 83,000 tested, about 20% had one in any assay.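 Each cell line was grown in a 96-well plate and treated with one concentration of compound for 48 hours. Values below 10 were considered active.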 Calls of active or inactive are those of the source.

tested on: MDA-MB-468 breast; assay: NCI-60 one-dose screen, 48 h (100 = growth as untreated, 0 = no growth, -100 = all killed); conditions: 10 µM unless noted

SMILES	growth
O=C(NOCCO)c1cc(CN2OCCCC2=O)c(F)c(F)c1Nc1ccc(I)cc1F	114% (inactive)
O=C1c2cccc3cccc(c23)C(=O)N1C/C=C/c1ccc2c3c(cccc13)C(=O)N(CCO)C2=O	79.8% (inactive)
CO[C@H]1/C=C/C=C/C=C/C[C@H](OC(=O)[C@@H](C)NC(=O)C2CCCCC2)[C@H](C)[C@@H](O)/C(C)=C\CCC2=CC(=O)C=C(NC(=O)C1)C2=O	-40.9% (active)
O=c1[nH][nH]c(-c2ccc(F)cc2)c1-c1nc2ccccc2s1	100% (inactive)
CN(C)CCN=c1nc2c(c(N)n1-c1ccccc1)c(=S)n(-c1ccccc1)c(=S)n2-c1ccccc1	-34.6% (active)
NCCCOc1cc(Cl)ccc1NC(=O)c1cc2ccccc2cc1OCCCN	-85.3% (active)
O=Cc1ccc(F)cc1	91% (inactive)
Cn1cc(-c2noc(-c3cn(C)c4ncc(F)cc34)n2)c2cc(Br)ccc21	61.3% (inactive)
CCN(C)S(=O)(=O)Nc1cccc(Nc2ncnc3cc(NC(=O)CCl)ccc23)c1Cl	9.82% (active)
CC1OC(n2c3ccccc3c3c4c(c5c6ccccc6[nH]c5c32)C(=O)N(CCN[C@@H]2CCC[C@H]2N)C4=O)CC(O)C1O (some centres not stated)	-26.9% (active)
COc1cc(/C=C/C(=O)/C=C/c2cc3ccc(Cl)cc3[nH]c2=O)ccc1O	98.4% (inactive)
COc1cc2nc(Cl)nc(Nc3cccc(C(=O)/C=C/c4ccc(Cl)cc4)c3)c2cc1OC	63.8% (inactive)
CNC(=O)c1cccc(Cn2nc(C)c(NC(=O)c3ccc(COc4ccc(C(F)(F)F)cc4C)cc3)c2C)c1	-6.26% (active)
CN1CCN(c2ccc3c(c2)nc(NNC(=O)c2ccncn2)c2cccn23)CC1	19.7% (inactive)
C=CCOc1cccc(/C=C2\SC(=S)N(C3CC(=O)N(c4ccc(Br)cc4)C3=O)C2=O)c1 (configuration not stated)	111% (inactive)
NC(=S)N/N=C/c1ccc(OC(=O)COc2ccc(Cl)cc2)cn1	24.6% (inactive)
COc1cccc(N=CNc2cccc(OC)c2)c1	107% (inactive)
CCCCCCCCCCCCCCCCCCOc1ccccc1CC(=O)OCC[N+]1(C)CCCC1	-23.8% (active)
COc1ccc2c(c1)oc1c(C)c3c(c(C)c12)C(=O)N(CCOS(C)(=O)=O)C3=O	127% (inactive)
C=C(C)[C@@H]1CC[C@]2(C(=O)N3CCN(C)CC3)CC[C@]3(C)[C@H](CC[C@@H]4[C@@]5(C)CC(=C/c6ccncc6)/C(=N/O)C(C)(C)[C@@H]5CC[C@]43C)[C@@H]12	62.2% (inactive)
COC(=O)[C@]12CC[C@@H](C(=O)/C=C/c3cccnc3)[C@@H]1[C@H]1CC[C@@H]3[C@@]4(C)C/C(=C/c5cccnc5)C(=O)C(C)(C)[C@@H]4CC[C@@]3(C)[C@]1(C)CC2	-76.1% (active)
COc1cc2cc(Oc3ccc(NC(=O)Nc4ccc(Cl)c(C(F)(F)F)c4)cc3)c(C)nc2cc1OCCN1CCOCC1	-13.5% (active)
COc1cc(-c2nn(-c3cccc(NC(=O)NCCNC(=O)c4ccccc4)c3)cc2-c2ccncc2)ccc1Cl	12.1% (inactive)
COc1ccc(OC)c(/C=C2\Oc3cc(OCCN4CCCC4)ccc3C2=O)c1	98.9% (inactive)
CCNNC(=O)[C@@H]1[C@H](c2cc(OC)c(OC)c(OC)c2)c2cc3c(cc2[C@H](O)[C@H]1CO)OCO3	7.05% (active)
COc1ccccc1Cn1cc(C#N)c(N)c1C(=O)c1ccc(Br)cc1	72.2% (inactive)
Oc1ccc(Cc2ccccc2Cl)c(O)c1	98.4% (inactive)
